Source: ChEMBL document CHEMBL2218924, “A broad activity screen in support of a chemogenomic map for kinase signalling research and drug discovery” (Biochem J, 2013)

molecular target: PAS domain-containing serine/threonine-protein kinase (Homo sapiens) (UniProt Q96RG2); conditions: at 1 µM
Sequence (Q96RG2 whole entry, the tested form may be a part): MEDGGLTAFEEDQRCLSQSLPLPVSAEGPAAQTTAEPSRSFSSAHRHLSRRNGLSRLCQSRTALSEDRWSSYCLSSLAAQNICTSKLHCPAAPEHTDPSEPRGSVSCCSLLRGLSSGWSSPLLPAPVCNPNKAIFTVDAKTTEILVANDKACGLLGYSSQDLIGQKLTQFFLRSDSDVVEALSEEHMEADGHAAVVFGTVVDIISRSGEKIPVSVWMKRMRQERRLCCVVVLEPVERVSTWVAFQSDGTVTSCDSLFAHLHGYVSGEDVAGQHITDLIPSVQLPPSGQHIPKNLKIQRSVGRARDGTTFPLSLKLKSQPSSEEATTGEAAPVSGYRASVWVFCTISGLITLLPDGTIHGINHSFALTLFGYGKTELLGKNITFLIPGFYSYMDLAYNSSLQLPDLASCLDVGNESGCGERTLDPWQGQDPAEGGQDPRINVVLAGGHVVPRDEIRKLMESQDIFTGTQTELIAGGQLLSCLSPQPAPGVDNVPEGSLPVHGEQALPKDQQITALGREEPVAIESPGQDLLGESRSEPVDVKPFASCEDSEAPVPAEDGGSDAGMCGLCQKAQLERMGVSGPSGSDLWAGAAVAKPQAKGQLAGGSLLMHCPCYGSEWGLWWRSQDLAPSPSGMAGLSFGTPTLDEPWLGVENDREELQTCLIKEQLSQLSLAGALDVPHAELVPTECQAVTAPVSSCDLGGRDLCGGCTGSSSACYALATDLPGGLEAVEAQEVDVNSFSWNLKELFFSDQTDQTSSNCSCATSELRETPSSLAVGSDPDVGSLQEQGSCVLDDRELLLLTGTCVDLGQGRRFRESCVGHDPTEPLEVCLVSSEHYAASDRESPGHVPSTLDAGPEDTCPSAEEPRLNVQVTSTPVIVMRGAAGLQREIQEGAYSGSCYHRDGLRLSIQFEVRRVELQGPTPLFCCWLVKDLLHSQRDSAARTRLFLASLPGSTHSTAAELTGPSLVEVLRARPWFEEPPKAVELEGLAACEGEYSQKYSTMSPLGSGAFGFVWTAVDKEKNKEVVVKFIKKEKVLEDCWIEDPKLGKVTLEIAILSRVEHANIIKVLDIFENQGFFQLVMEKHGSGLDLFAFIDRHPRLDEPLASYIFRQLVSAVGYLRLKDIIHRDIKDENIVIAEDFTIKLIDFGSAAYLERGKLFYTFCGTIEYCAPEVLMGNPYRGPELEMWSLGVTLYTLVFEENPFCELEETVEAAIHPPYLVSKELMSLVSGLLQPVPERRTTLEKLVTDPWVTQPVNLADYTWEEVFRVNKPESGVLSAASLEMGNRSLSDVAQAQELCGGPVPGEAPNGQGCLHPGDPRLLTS

SMILES | residual activity [%]
Cn1sc(=O)n(Cc2ccccc2)c1=O | 100
O=C(CCCc1ccc(-c2ccccc2F)cc1)Nc1ccc(O)cc1 | 102
C[C@@H](N)[C@H]1CC[C@H](C(=O)Nc2ccncc2)CC1 | 82
Cc1nc2cc3nc(-c4cccs4)cnc3cc2n1C | 98
Nc1nc(Nc2ccc(S(N)(=O)=O)cc2)nn1C(=S)Nc1c(F)cccc1F | 108
